Screening data from PubChem.
G9a block = blocks human histone lysine methyltransferase G9a; Q96KQ7; G9a H3K9 monomethylation, AlphaScreen, 2 h; 8.8% of 350,000 active; Potency, µM (top dose mostly 102 µM), hits mostly inhibitors; further: nearly all actives have a fitted effect of over 75% in size
Target sequence (Q96KQ7 913-1193 limits assumed): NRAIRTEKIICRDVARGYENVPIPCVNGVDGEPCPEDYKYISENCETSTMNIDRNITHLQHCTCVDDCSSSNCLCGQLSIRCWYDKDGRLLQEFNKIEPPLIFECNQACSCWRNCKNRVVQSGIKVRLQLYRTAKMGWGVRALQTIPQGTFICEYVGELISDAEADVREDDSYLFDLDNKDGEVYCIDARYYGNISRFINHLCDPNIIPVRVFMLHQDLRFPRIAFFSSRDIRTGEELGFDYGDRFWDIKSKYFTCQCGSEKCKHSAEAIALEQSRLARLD
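Compounds were preincubated with 20 nM G9a for 15 min, after which biotinylated H3K9 peptide (500 nM) and SAM (20 uM) started a 2 h room-temperature reaction. Monomethylated product was quantified by antibody-based AlphaScreen chemiluminescence.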
JMJD2A Tudor inh = blocks the human JMJD2A Tudor domain. O75164. AlphaScreen JMJD2A-Tudor / H3K4me3 peptide binding. Potency, µM (highest dose often 114 µM), most hits filed as inhibitors. 4.4% of 390,000 active; further: nearly all actives have a fitted effect of over 50% in size
PI5P4K alpha inh = inhibitors of human PI5P4K alpha. P48426. PI5P4Kalpha enzyme, ADP-Glo luminescence, 60 min; active compounds read low. max response, %. 1.2% of 330,000 active. AID 652105; active means max response of -50% or lower; inconclusive means between -30% and -50%; inactive means -30% or higher; further: value at the top dose of about 77 µM
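Single end-point luminescence (ADP-Glo) quantified ADP from PI5P4Kalpha turnover; ATP 5 microM final, 1 h at RT, 0.1% CHAPS and 0.28 mM EGTA in HEPES pH 7.4.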
HP1b chromo inh = HP1-beta chromodomain-methylated histone interaction inhibition | P83916 | AlphaScreen HP1-beta / biotin-H3K9me3 peptide binding | Potency, µM (top dose mostly 114 µM), most hits filed as inhibitors | 0.56% of 390,000 active | AID 540317; further: nearly all actives have a fitted effect of over 70% in size
Target sequence (P83916 whole entry, looked up): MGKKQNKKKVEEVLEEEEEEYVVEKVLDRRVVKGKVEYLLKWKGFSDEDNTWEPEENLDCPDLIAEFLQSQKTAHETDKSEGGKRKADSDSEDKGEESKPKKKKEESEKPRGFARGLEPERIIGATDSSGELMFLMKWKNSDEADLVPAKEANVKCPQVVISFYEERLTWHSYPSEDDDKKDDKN
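Compound inhibition of the preformed complex between 50 nM HP1-beta and 50 nM biotinylated H3K9me3 peptide was read by AlphaScreen. Buffer was PBS pH 7.4 with 0.01% Tween-20. Incubations ran 30 min at room temperature, with 10 ug/mL donor/acceptor beads.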
BAZ2B inh = inhibitors of human BAZ2B bromodomain; Q9UIF8; 4.4% of 360,000 active; AlphaScreen BAZ2B-H3K14Ac peptide displacement; Potency, µM (doses to about 114 µM), actives largely listed as inhibitors; further: nearly all actives have a fitted effect of over 60% in size
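AlphaScreen displacement of biotin-H3(5-23)K14Ac peptide (50 nM final) from BAZ2B (50 nM final) in PBS pH 7.4, 0.01% Tween-20; complex preformed 30 min RT, then compounds (top 110 uM) 30 min RT, beads 20 min dark.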
PLK1 PBD block = blocks phosphopeptide binding to human PLK1 polo-box domain. Plk1 PBD binding of FITC phosphopeptide, fluorescence polarization. P53350. 2.8% of 360,000 active. AID 720504. Potency, µM, actives largely listed as inhibitors; further: series mostly up to about 57 µM; nearly all actives have a fitted effect of over 65% in size
Numbers stand for hits; - = inactive; ? = inconclusive; . = no result shown; ! = not active in a repeat; [ ] = dose if it differs, or a comment. An excerpt weighted towards active compounds, which were near 12% of everything screened. Unless noted, the call rests on the fitted dose curve; in most records, active means well fitted curve in the direction sought with a large enough effect; inconclusive means small, poorly fitted or top-dose-only effect, or another doubt; inactive means no such curve, though single readings can be large; an effect the other way counts as inactive or inconclusive.

SMILES	G9a block	JMJD2A Tudor inh	PI5P4K alpha inh	HP1b chromo inh	BAZ2B inh	PLK1 PBD block
Cc1cc(C)c(C(=O)COC(=O)C2CC3CCCC(C2)C3=O)c(C)c1 (stereo not drawn)	-	-	-	-	-	-
CCN(Cc1ccccc1)C(c1cc2cc(C)ccc2[nH]c1=O)c1nnnn1CCOC (stereo not drawn)	?	?	-	-	.	-
O=C(O)C(CCCCN1C(=O)c2ccccc2C1=O)N1C(=O)c2ccccc2C1=O (stereo not drawn)	?	-	-	-	89µM	-
COc1ccc(-c2cc3nc(C)c(CCC(=O)N4CCN(c5cc(C)ccc5C)CC4)c(C)n3n2)c(OC)c1	-	-	.	-	-	.
CC1CCN(CCCNC(=O)c2cn(C)c3ccc(S(=O)(=O)N(C)C4CCCCC4)cc3c2=O)CC1	-	?	.	-	.	.
O=C(N/N=C/c1cc(Br)c(Br)o1)c1ccc2c(c1)OCCO2	.	40µM	-57	?	45µM	-
O=C(COc1ccc([N+](=O)[O-])cc1)Nc1ccc(N2CCN(C(=O)c3ccco3)CC2)cc1	.	-	-	-	25µM	-
O=[N+]([O-])c1ccccc1/C=N/N1CCN(Cc2ccccc2)CC1	40µM	25µM	-	?	28µM	-
Cc1nonc1OCCCNc1ccc([N+](=O)[O-])cc1Cl	1.3µM	-	-	-	-	-
O=C(Cn1nc(Cl)nc1Cl)Nc1ccccc1	50µM	-	-	-	-	-
CCN1CCN(c2nc3c(C)cccn3c(=O)c2/C=C(\C#N)S(=O)(=O)c2ccc(Cl)cc2)CC1	31.6µM	?	-	?	?	-
CCOc1ncccc1C(=O)N1CCN(c2cc(Cl)ccc2C)CC1	-	50.1µM	-	-	-	21.2µM
COc1cc(C(=O)N/N=C/c2ccccn2)cc(OC)c1OC	-	-	-	-	25µM	-
CCOc1ccc(N2C(=O)c3cccnc3C2Nc2ccc(C)c(C)c2)cc1 (stereo not drawn)	89µM	-	-	-	-	-
COC(=O)CN1C(=O)[C@H]2[C@@H](c3ccc(C)o3)N3C(=O)CN(Cc4ccccc4)C(=O)[C@@]3(Cc3ccccc3)[C@H]2C1=O	-	-	?	-	-	-
CCN1C(=O)/C(=C\c2cccs2)C(C(=O)OC)=C1C	45µM	56µM	-	?	50µM	-
CCOc1cc(C2C(C(=O)OC)=C(C)NC3=C2C(=O)c2ccccc23)cc(Cl)c1O (stereo not drawn)	?	-	.	-	?	.
O=C(OCC#CCSc1nnc(-c2cccc3ccccc23)o1)c1ccccc1	.	-	.	.	.	.
O=[N+]([O-])c1ccc(Nc2nc(NC3CCCCC3)nc(N3CCCC3)n2)cc1	11µM	?	-	-	?	-
O=C(NCCOc1ccccc1)C1CCCCC1	-	-	-	-	-	-
S=c1nc[nH]c2c1[nH]c1ccc(Cl)cc12	1.4µM	4.5µM	-	-	-	?
C=CC[n+]1c(-c2ccc(OCC)cc2)csc1NNC(=O)Nc1ccccc1	?	22.4µM	.	14.1µM	10µM	-
Cc1cc(C)c2c(CC(=O)NC(C)C)coc2c1	-	-	-	-	-	-
COc1ccc(-c2[nH]c(-c3ccc(F)cc3)nc2SCC(=O)Nc2ccc(OC)c(OC)c2)cc1	-	?	.	-	-	.
CCCCn1c(NS(=O)(=O)c2ccc(C)cc2)c(S(=O)(=O)c2ccccc2)c2nc3ccccc3nc21	?	-	-	-	-	9.47µM
SMILES	G9a block	JMJD2A Tudor inh	PI5P4K alpha inh	HP1b chromo inh	BAZ2B inh	PLK1 PBD block
O=C(CCC(=O)N1CCCC1)N1CCCC1	?	-	-	-	-	-
CCC(C)C(NC(=O)OC(C)(C)C)C(=O)NC1COC2CC(n3cc(F)c(=O)[nH]c3=O)OC12 (stereo not drawn)	.	-	.	-	.	.
Cc1[nH]c2ccc(Br)cc2c(=S)c1C/C=C/Cl	35µM	-	-	-	?	24µM
Cc1ccc(NCc2nc3ccccc3n2CCOc2ccccc2)cc1	2.2µM	16µM	-	-	22µM	-
CCCCc1c(C)nc2nc(SCc3ccc(Cl)cc3)[nH]n2c1=O	?	-	-	-	-	-
O=C(Cn1c(=O)c2cccn2c2cccnc21)NCCCN1CCN(c2ccc(F)cc2)CC1	?	-	-	-	-	-
COc1ccc(NC(=O)[C@H](C)NC(=O)C2CCN(S(=O)(=O)c3ccc(C)cc3)CC2)cc1	-	-	-	-	-	-
CC1CCN(S(=O)(=O)c2ccc3c(c2)N(CC(=O)NCCc2ccc(Cl)cc2)C(=O)CO3)CC1	-	-	.	-	-	.
C=CCn1c(SCC(=O)Nc2ccc(C(=O)O)cc2)nc2scc(-c3ccccc3)c2c1=O	.	-	-91.6	?	.	-
Cc1ccc(NC(=O)CCCc2ccccc2)c([N+](=O)[O-])c1	3.16µM	?	-	?	?	-
CCOC(=O)c1c(NC(=O)c2cc(-c3ccc(OC)c(OC)c3)on2)sc(C)c1C	-	-	.	-	-	.
Cc1cccc(OCC(=O)NN2C(=O)C3C4C=CC(O4)C3C2=O)c1 (stereo not drawn)	8.9µM	-	-	-	-	-
c1ccc(C2CN3CCSC3=N2)cc1 (stereo not drawn)	-	-	-	-	-	-
CSc1ccc(/C=C2\CCn3c2nc2cc(C(=O)O)ccc2c3=O)cc1	?	?	?	-	-	-
O=C(C1CCN(C2CC(=O)N(c3ccc(F)cc3)C2=O)CC1)N1CCOCC1 (stereo not drawn)	?	?	-	-	-	-
O=C(CSc1cn(CC(=O)N2CCCCC2)c2ccccc12)Nc1ccccc1F	-	-	.	-	?	.
COc1ccc(CNc2nc(-c3ccco3)nn2C(=O)c2ccccc2Cl)cc1	-	-	.	-	-	.
O=C(CCNC(=O)c1ccco1)Nc1ccc(Cl)cc1	-[0.0925 µM]	?	-	-	-	30µM
COc1ccc(S(=O)(=O)N2CCN(Cc3ccccc3)CC2)cc1OC	.	-	-	-	-	-
CCOc1ccc(N(CC(=O)NCc2ccco2)C(=O)CCC(=O)Nc2ccccn2)cc1	-	-	-	-	-	-
CCOC(=O)Cc1csc(NC(=O)c2ccco2)n1	-[12.7 µM]	79µM	.	-	-	-
CCN(CC)S(=O)(=O)c1cccc(-n2c(O)c(C=Nc3ccccc3C(=O)O)c3ccccc3c2=O)c1	-	-[11.4 µM]	-	-	-	24µM
CC1(C(=O)NS(=O)(=O)c2cccc(Cl)c2)CCN1C(=O)Cc1cc(F)ccc1F (stereo not drawn)	.	.	-	.	.	-
CC1(C)Oc2ccc3ccc(=O)oc3c2/C(=C/NNC(N)=S)C1=O	7.1µM	?	-	-	50µM	-
CCN(CC)CCOCCOC(=O)C1(c2ccccc2)CCCC1	30µM!	32µM	-	-	.	-
CN1CCN(C(c2ccccc2)c2ccccc2)CC1	-[21.5 µM]	-	-	-	-	-
Cc1ccc(CNC(=O)[C@H]2C[C@@H]2[C@H](NP(=O)(c2ccccc2)c2ccccc2)c2ccccc2)o1	50µM	-	-	-	?	-
CC(=O)O[C@H]1CC(=O)OC(C)(C)C2CC(=O)[C@]3(C)C(CC[C@@](C)([C@@H](O[C@@H]4O[C@H](CO)[C@@H](O)[C@H](O)[C@H]4O)c4ccoc4)[C@@]34O[C@@H]4C(=O)O)[C@]21C (stereo partly drawn)	-[12.7 µM]	-	-	-	-	-
